High-throughput results: PubChem BioAssay, The Scripps Research Institute Molecular Screening Center
Sampled rows, rich in hits. Any-hit rate of the full collection: about 0.52%.
TLR4 MyD88 blk: TLR4-MyD88 interaction inhibition; O00206; Cell-based TLR4-MyD88 binding inhibition assay; inhibition, % at 10 µM; actives 0.06% (n = 16,000); in the data active = inhibition above about 45%
rat GALR2 ag: agonists of rat galanin receptor 2 (GALR2); activation, % at 10 µM; actives 0.5% (n = 16,000); cell-based GALR2 agonist screen; AID 833; O08726; in the data active = activation above about 15%
Large screens that a line does not name were inactive.

COC(=O)c1cccc(NC(=O)c2ccccc2)c1	none
O=C(NNC(=O)c1ccccc1[N+](=O)[O-])c1cc2c(s1)-c1ccccc1CC2	none
O=C(Nc1ccc(Cl)cc1)O/N=C1\CCCCC1Cn1ccnc1 (stereo not given)	none
N#C/C(=C\c1ccc(Cl)c(Cl)c1)c1ccc(NC(N)=O)cc1	rat GALR2 ag 135.4
Fc1ccc(CNC(=S)Nc2ccc(F)cc2F)cc1	none
COC(=O)c1cccc(NC(=O)NC(=O)c2cccs2)c1	rat GALR2 ag 16.2
CN1CCN(C)C(C(=O)NN)C1 (stereo not given)	none
COc1ccc(/C(C#N)=C/c2ccc3c(c2)OCO3)cc1	none
O=C(CSc1nnc(-c2cccs2)n1C1CCCCC1)NC(=O)Nc1ccccc1	none
